Experimental data reported in PubChem BioAssay (EPA / NIEHS).
Records with an inconclusive call do not appear. Some structures have more than one record in an assay (separate samples or runs), and their calls can disagree. Calls of active or inactive are those of the source. Rule for the calls, unless noted: active = hit-call score of the fitted dose curve at least 0.9, where 1 is the maximum; inconclusive = response in the unintended direction; inactive = score below 0.9.

Columns and labels:
[1] = biological target: Estrogen receptor beta (Homo sapiens) (UniProt Q92731); assay: OT_ER_ERbERb_1440: Odyssey Thera (OT) 24-hour HEK293T Protein-Complementation Assay for Estrogen Receptor-beta/-beta Homodimer (AID 2283380);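 note: scored as signal increase over DMSO baseline for both agonists and antagonists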
Estrogen receptor beta (Homo sapiens), sequence (Q92731 whole entry, looked up, the tested form may be a part): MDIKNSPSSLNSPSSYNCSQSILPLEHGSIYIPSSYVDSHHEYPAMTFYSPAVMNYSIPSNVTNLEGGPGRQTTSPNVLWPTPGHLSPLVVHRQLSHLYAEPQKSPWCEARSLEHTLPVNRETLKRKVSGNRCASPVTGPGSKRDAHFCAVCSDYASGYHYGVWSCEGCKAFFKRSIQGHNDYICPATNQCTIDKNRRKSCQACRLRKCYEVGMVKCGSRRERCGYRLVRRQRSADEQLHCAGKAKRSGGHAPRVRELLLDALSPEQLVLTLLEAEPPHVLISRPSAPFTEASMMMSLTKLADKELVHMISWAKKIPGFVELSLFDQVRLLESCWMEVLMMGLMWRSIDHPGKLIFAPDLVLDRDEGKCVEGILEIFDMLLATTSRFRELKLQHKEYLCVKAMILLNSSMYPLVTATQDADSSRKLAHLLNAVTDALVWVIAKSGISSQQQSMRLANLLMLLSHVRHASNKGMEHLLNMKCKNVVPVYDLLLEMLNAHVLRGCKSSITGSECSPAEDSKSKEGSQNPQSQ
Summary of the method: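 HEK293T cells stably expressing ER beta LBD (aa 310-547) homodimer fragment-complementation reporter, dosed 24 h. Cells formaldehyde-fixed, Draq5-stained; gain in nuclear (agonist) or nuclear plus cytoplasmic (antagonist) fluorescence versus DMSO read by laser scanning cytometry.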

[2] = biological target: Estrogen receptor (Homo sapiens) (UniProt P03372); assay: OT_ERa_GFPERaERE_0480: Odyssey Thera (OT) 8-hour HeLa Transcription Induction Assay for Estrogen Receptor (AID 2283381; active = hit-call score of the fitted dose curve at least 0.9, where 1 is the maximum; inactive = score below 0.9)
Estrogen receptor (Homo sapiens), sequence (P03372 whole entry, looked up): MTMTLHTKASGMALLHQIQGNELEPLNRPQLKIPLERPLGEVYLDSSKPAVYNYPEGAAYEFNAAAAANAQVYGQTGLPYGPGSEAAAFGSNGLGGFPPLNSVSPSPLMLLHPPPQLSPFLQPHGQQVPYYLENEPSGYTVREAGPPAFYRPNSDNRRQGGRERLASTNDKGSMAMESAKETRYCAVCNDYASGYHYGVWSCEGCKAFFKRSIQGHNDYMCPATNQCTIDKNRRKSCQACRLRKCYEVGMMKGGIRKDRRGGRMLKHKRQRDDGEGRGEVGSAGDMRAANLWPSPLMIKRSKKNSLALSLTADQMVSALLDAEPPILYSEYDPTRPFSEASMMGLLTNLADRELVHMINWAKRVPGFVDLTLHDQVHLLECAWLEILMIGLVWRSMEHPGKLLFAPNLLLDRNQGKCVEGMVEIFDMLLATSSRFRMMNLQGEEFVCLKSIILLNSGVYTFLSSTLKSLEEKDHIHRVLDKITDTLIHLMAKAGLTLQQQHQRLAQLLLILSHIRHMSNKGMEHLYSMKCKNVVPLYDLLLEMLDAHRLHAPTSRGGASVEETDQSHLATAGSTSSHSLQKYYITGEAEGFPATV
Summary of the method: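 Fluorescence microscopy with high-content image analysis measures ERE-driven GFP induction in HeLa cells at 8 h post-dose. Increases fitted against DMSO baseline.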

[3] = biological target: Estrogen receptor (Homo sapiens) (UniProt P03372); assay: OT_ERa_GFPERaERE_0120: Odyssey Thera (OT) 2-hour HeLa Transcription Induction Assay for Estrogen Receptor (AID 2283382)
Summary of the method: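 Fluorescence-microscopy images of the GFP-ERα/ERE reporter, scored by high-content image algorithms, give the readout. HeLa exposure lasted 2 h, and only signal increase over DMSO was fitted.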

[4] = biological target: Retinoic acid receptor RXR-alpha (Homo sapiens) (UniProt P19793); assay: OT_NURR1_NURR1RXRa_0480: Odyssey Thera (OT) 8-hour HEK293T Protein Complementation Assay for Nurr1/retinoid X receptor (RXR) (AID 2283385)
Retinoic acid receptor RXR-alpha (Homo sapiens), sequence (P19793 whole entry, looked up, the tested form may be a part): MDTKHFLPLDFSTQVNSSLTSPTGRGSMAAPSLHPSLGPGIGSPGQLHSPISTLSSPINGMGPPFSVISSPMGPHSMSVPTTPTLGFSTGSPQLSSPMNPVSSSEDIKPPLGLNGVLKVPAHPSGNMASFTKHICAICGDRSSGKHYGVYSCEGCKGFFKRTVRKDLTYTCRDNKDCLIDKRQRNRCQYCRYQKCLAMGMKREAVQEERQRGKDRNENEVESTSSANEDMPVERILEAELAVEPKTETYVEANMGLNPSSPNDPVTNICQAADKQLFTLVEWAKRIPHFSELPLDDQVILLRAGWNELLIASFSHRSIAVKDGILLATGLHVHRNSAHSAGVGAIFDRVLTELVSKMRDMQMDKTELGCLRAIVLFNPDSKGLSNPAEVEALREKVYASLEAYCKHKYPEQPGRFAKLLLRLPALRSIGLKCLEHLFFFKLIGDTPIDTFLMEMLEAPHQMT
Summary of the method: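 Interaction of Nurr1 with RXRα read as reconstituted reporter fluorescence in a HEK293T fragment-complementation system, 8 h post-treatment; increase over DMSO baseline analysed.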

[5] = biological target: Retinoic acid receptor RXR-alpha (Homo sapiens) (UniProt P19793); assay: OT_NURR1_NURR1RXRa_1440: Odyssey Thera (OT) 24-hour HEK293T Protein Complementation Assay for Nurr1/retinoid X receptor (RXR) (AID 2283386)
Summary of the method: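 Gain in fluorescence, fitted relative to DMSO, reflects Nurr1–RXRα association in HEK293T cells after 24 h dosing. Bait and prey are each linked to a reporter-protein fragment that reassembles on interaction.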

[6] = biological target: Peroxisome proliferator-activated receptor gamma (Homo sapiens) (UniProt P37231); assay: OT_PPARg_PPARgSRC1_0480: Odyssey Thera (OT) 8-hour Protein-Complementation Assay for Peroxisome Proliferator-activated Receptor Gamma / SRC-1 Co-activator (AID 2283387)
Peroxisome proliferator-activated receptor gamma (Homo sapiens), sequence (P37231 whole entry, looked up, the tested form may be a part): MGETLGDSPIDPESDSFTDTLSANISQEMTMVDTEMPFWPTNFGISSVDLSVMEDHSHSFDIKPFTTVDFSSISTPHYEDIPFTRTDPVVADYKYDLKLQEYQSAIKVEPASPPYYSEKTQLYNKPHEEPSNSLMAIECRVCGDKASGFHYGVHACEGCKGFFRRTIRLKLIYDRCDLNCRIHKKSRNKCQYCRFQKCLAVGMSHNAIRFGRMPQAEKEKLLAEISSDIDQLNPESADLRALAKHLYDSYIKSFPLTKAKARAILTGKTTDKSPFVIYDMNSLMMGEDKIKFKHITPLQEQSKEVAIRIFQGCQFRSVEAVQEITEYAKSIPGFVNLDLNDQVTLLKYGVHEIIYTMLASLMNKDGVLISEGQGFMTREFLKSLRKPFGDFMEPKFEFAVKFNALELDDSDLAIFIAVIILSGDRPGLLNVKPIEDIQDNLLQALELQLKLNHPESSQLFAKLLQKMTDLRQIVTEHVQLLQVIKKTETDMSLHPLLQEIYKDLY
Summary of the method: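 Split-YFP (IFP1/IFP2) PPARg/SRC-1 reporter, HEK293T, 37 °C, 5% CO2; 8 h compound; formaldehyde fix + Draq5; high-content imaging, N/C ratio, ≥350 cells/image, positive direction vs DMSO.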

[7] = biological target: Peroxisome proliferator-activated receptor gamma (Homo sapiens) (UniProt P37231); assay: OT_PPARg_PPARgSRC1_1440: Odyssey Thera (OT) 24-hour Protein-Complementation Assay for Peroxisome Proliferator-activated Receptor Gamma/ SRC-1 Co-activator (AID 2283388)
Summary of the method: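 HEK293T transiently transfected with PPARg/SRC-1 split-Venus YFP fusions 48 h before dosing, then treated 24 h at 37C. Fixed cells imaged; nuclear/cytoplasmic 488 nm fluorescence ratio, gain of signal versus DMSO.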

[8] = biological target: mouse Estrogen Receptor alpha (Era), Esr1 (gene 13982) (UniProt P19785); assay: NVS_NR_mERa: NovaScreen (NVS) Nuclear Receptor Binding Assay for mouse Estrogen Receptor alpha (Era) (AID 2283378);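 note: hit means loss of bound radioligand signal relative to DMSO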
mouse Estrogen Receptor alpha (Era), Esr1 (gene 13982), sequence (P19785 whole entry, looked up): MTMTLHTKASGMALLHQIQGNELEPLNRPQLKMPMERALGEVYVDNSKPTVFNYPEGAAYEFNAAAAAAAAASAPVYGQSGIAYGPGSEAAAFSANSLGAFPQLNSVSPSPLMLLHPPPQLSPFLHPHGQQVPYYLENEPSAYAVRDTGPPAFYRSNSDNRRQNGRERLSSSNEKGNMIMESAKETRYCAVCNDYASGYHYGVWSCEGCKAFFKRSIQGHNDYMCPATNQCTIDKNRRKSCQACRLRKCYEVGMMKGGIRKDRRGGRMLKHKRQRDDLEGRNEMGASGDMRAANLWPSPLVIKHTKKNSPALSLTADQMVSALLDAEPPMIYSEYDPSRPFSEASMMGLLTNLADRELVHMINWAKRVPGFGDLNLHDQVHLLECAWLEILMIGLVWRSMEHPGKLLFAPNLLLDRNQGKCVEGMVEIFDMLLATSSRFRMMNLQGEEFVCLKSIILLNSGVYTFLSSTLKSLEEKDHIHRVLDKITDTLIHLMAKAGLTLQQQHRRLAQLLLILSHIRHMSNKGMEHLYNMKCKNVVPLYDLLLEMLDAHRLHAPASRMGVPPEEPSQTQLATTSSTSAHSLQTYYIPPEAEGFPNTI
Summary of the method: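 Cell-free radioligand competitive displacement binding, read by filter-based scintillation counting 18 h after dosing. Primary screen run in duplicate at 25 uM, actives retested in concentration series; loss of signal versus DMSO.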

[9] = biological target: Bile acid receptor (Homo sapiens) (UniProt Q96RI1); assay: OT_FXR_FXRSRC1_0480: Odyssey Thera (OT) 8-hour HEK293T Protein-Complementation Assay for Farnesoid X receptor/SRC-1 Co-activator (AID 2283383)
Bile acid receptor (Homo sapiens), sequence (Q96RI1 whole entry, looked up, the tested form may be a part): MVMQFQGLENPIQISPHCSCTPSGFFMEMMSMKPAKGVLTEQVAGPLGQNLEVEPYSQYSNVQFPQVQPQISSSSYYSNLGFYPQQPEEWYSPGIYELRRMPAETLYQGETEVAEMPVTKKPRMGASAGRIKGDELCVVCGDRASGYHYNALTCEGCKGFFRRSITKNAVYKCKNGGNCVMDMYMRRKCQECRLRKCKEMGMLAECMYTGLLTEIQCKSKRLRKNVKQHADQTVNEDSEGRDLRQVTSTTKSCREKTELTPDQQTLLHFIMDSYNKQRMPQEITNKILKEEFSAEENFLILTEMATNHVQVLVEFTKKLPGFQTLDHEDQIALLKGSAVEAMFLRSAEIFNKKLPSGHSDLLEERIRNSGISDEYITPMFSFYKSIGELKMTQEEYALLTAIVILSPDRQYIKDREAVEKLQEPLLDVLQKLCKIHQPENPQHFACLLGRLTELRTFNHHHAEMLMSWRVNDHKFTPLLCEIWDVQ
Summary of the method: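 Binding of FXR to coactivator SRC-1 was read as fluorescence from a reconstituted split reporter in HEK293T cells, 8 h after chemical addition. Only increases in signal versus DMSO were fit.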

[10] = biological target: Bile acid receptor (Homo sapiens) (UniProt Q96RI1); assay: OT_FXR_FXRSRC1_1440: Odyssey Thera (OT) 24-hour HEK293T Protein-Complementation Assay for Farnesoid X receptor/SRC-1 Co-activator (AID 2283384)
Summary of the method: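 Protein-fragment complementation: FXR and SRC-1 fused to reporter fragments that reassemble on interaction, read by fluorescence intensity. Human HEK293T cells measured 24 h post-dose; positive-direction fit versus DMSO.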

[11] = CEETOX_H295R_11DCORT: CeeTox H295R High-throughput Steroidogenesis Assay for 11-Deoxycortisol (11DCORT) (AID 2283432; active = hit-call score of the fitted dose curve at least 0.9, where 1 is the maximum; inactive = score below 0.9;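 for AC50: 11-deoxycortisol secreted into the medium measured by LC-MS/MS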); settings: actives raise or lower the signal
Summary of the method: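 Steroidogenesis in human H295R cells: 48 h chemical exposure after forskolin priming, 11-deoxycortisol measured by LC-MS/MS.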

[12] = CEETOX_H295R_OHPREG: CeeTox H295R High-throughput Steroidogenesis Assay for OH-Pregnenolone (OHPREG) (AID 2283434; active = hit-call score of the fitted dose curve at least 0.9, where 1 is the maximum; inactive = score below 0.9); settings: actives raise or lower the signal
Summary of the method: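 H295R, 10 uM forskolin pre-stim 48 h; test chemical 48 h, 0.1% DMSO final. MTBE extraction, reverse-phase C18 HPLC-ESI+ MS/MS of medium. Gain/loss vs DMSO; viability by MTT in same wells.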

[13] = CEETOX_H295R_OHPROG: CeeTox H295R High-throughput Steroidogenesis Assay for OH-Progesterone (OHPROG) (AID 2283435; active = hit-call score of the fitted dose curve at least 0.9, where 1 is the maximum; inactive = score below 0.9;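 for AC50: 17alpha-hydroxyprogesterone secreted into medium measured by HPLC-MS/MS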); settings: actives raise or lower the signal
Summary of the method: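 Medium steroid levels read by LC-MS/MS after 48 h chemical treatment (0.1% DMSO) of human adrenal H295R cells that had been forskolin-primed (10 uM, 48 h). Gain or loss fitted against DMSO; MTT cytotoxicity checked per well.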

[14] = CEETOX_H295R_CORTIC: CeeTox H295R High-throughput Steroidogenesis Assay for Corticosterone (CORTIC) (AID 2283437; active = hit-call score of the fitted dose curve at least 0.9, where 1 is the maximum; inactive = score below 0.9;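 note: corticosterone secreted into medium quantified by mass spectrometry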;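 for AC50: human H295R adrenal cells prestimulated with forskolin before chemical exposure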); settings: actives raise or lower the signal
Summary of the method: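 48 h forskolin (10 uM) prestim, then 48 h chemical exposure, final DMSO 0.1%. Readout: corticosterone in medium by LC-MS/MS after MTBE extraction. Gain/loss fit vs DMSO; MTT viability in same wells.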

[15] = CEETOX_H295R_CORTISOL: CeeTox H295R High-throughput Steroidogenesis Assay for Cortisol (AID 2283438; active = hit-call score of the fitted dose curve at least 0.9, where 1 is the maximum; inactive = score below 0.9;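 note: cortisol secreted into medium quantified by LC-MS/MS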); settings: actives raise or lower the signal
Summary of the method: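 Cortisol measured by HPLC-MS/MS after MTBE extraction of medium from H295R cells exposed 48 h to chemical (0.1% DMSO), following 48 h prestimulation with 10 uM forskolin. Viability assessed by MTT in the same wells.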

[16] = CEETOX_H295R_ANDR: CeeTox H295R High-throughput Steroidogenesis Assay for Androstenedione (ANDR) (AID 2283436; active = hit-call score of the fitted dose curve at least 0.9, where 1 is the maximum; inactive = score below 0.9;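 note: human H295R adrenal cells exposed for 48 h with androstenedione measured in medium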); settings: actives raise or lower the signal
Summary of the method: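 48 h chemical exposure, H295R cells, DMEM/F12 + ITS+ and Nu-Serum. Medium androstenedione: MTBE extraction, C18 reverse-phase HPLC, ESI+ MS/MS. Fit bidirectional vs DMSO; MTT viability in same wells.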

[17] = CEETOX_H295R_ESTRADIOL: CeeTox H295R High-throughput Steroidogenesis Assay for Estradiol (AID 2283440; active = hit-call score of the fitted dose curve at least 0.9, where 1 is the maximum; inactive = score below 0.9;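 note: estradiol secreted into medium quantified by LC-MS/MS after dansyl derivatisation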); settings: actives raise or lower the signal
Summary of the method: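 H295R cells pre-stimulated 48 h with 10 uM forskolin, then exposed 48 h to chemical in 0.1% DMSO. Medium estradiol quantified by MTBE extraction, dansyl derivatisation and HPLC-MS/MS; bidirectional fit versus DMSO; MTT viability required >/=70%.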

Measured: AC50

COc1ccc(C=O)cc1OC
inactive: [1] | [2] | [3] | [4] | [5] | [6] | [7]

Oc1ccc(-c2ccccc2)cc1
inactive: [4] | [6] | [7] | [15]
active: [8] 17.7 µM | [1] 11.8 µM | [9] 33.3 µM | [10] 33.3 µM | [5] 50 µM | [11] 87.6 µM | [12] 74.2 µM | [13] 13.1 µM | [14] 14 µM

CC(C)OC(=O)Nc1ccccc1
active: [8] 5.18 µM
inactive: [2] | [3] | [4] | [6] | [7] | [12] | [13]

CC(C)(c1ccc(OCC2CO2)cc1)c1ccc(OCC2CO2)cc1 (configuration not stated)
inactive: [1] | [2] | [3] | [4] | [6] | [7]

N#CN=C(N)N
inactive: [1] | [2] | [3] | [10] | [5] | [6] | [7]

COC(=O)c1sccc1S(=O)(=O)NC(=O)Nc1nc(C)nc(OC)n1
inactive: [1] | [2] | [3] | [5] | [6] | [7]

Cc1ccccc1C(=O)Nc1cccc(OC(C)C)c1
inactive: [1] | [2] | [3] | [4] | [6] | [7]

O=C1CCCN1
inactive: [8] | [2] | [3] | [10] | [5] | [6]

C=CC#N
inactive: [8] | [1] | [2] | [4] | [6] | [7]

CC(C)c1cccc(C(C)C)c1O
inactive: [1] | [2] | [3] | [4] | [5] | [7]

Cl/C=C\C[N+]12CN3CN(CN(C3)C1)C2
inactive: [1] | [3] | [6] | [7]
active: [2] 82.2 µM

CC1(C)CCC(Cc2ccc(Cl)cc2)C1(O)Cn1cncn1 (configuration not stated)
inactive: [8] | [2] | [3] | [4] | [5] | [6] | [7]
active: [9] 24.3 µM | [10] 31.6 µM | [12] 0.143 µM | [13] 0.0959 µM

COP(=O)(OC)O/C(=C\Cl)c1cc(Cl)c(Cl)cc1Cl
active: [4] 4.45 µM
not listed: [1] | [11] | [14] | [15] | [17]
inactive: all other assays above

CNC(=O)O/N=C/C(C)(C)S(C)=O (configuration not stated)
inactive: [1] | [2] | [3] | [9] | [4] | [5] | [6] | [7]

C[C@H]1CCCC(=O)CCC/C=C/c2cc(O)cc(O)c2C(=O)O1
active: [1] 0.0449 µM | [2] 0.103 µM | [3] 0.0915 µM
inactive: [6] | [7]

BrCCBr
inactive: [1] | [2] | [3] | [4] | [5] | [6] | [7]

CC(C)C1CCC(Cc2ccc(Cl)cc2)C1(O)Cn1cncn1 (configuration not stated)
inactive: [1] | [2] | [6] | [7]
active: [3] 90.2 µM | [10] 11.2 µM

C(=NC1CCCCC1)=NC1CCCCC1
inactive: [12] | [13] | [17]

CCC[CH2][Sn]([Cl])([Cl])[Cl]
inactive: [2] | [3] | [9] | [10] | [4] | [7]

C=CC(=O)N(C)C
inactive: [11] | [12] | [13] | [14] | [15] | [17]

CC1(C)Cc2cccc(O)c2O1
inactive: [1] | [2] | [3] | [6] | [7]

CCOP(=S)(OCC)SCCS(=O)(=O)CC
inactive: [11] | [12] | [14] | [15] | [17]
active: [13] 14.9 µM

Cc1ccc(N)cc1Cl
active: [3] 0.789 µM
inactive: [2] | [4] | [6] | [7]

CCCCCCCCc1ccc(O)cc1
inactive: [4] | [5] | [6] | [7]
active: [1] 12.3 µM | [5] 57.4 µM
